A short description of test [1]: small molecules captured by biotinylated probe aFSTL3 – biochemical, small-molecule microarray, fluorescence 635/667, stem cell growth factor project, primary screen (AID 1064).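 Further: measures binding of the biotinylated anti-FSTL3 antibody to printed compounds.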 The following applies: higher = more signal.
Test [2] can be described thus: binders from COS7 lysate, DM2A8 probe, primary screen, torsin A project, cell lysate, small-molecule microarray, fluorescence 635/667 (AID 1065). The following applies: higher = more signal, COS7 lysate expressing mutant human TOR1A.
Test [3] in a line: small molecules captured by biotinylated probe aFGF2 – biochemical, small-molecule microarray, fluorescence 635/667, stem cell growth factor project, primary screen (AID 1067).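 Further: measures binding of biotinylated aFGF2 protein to printed compounds on slides; z-score merges feature fluorescence and signal-to-noise across triplicate slides.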 The following applies: higher = more signal.
A short description of test [4]: small molecules captured by biotinylated probe aFGF10 – biochemical, small-molecule microarray, fluorescence 635/667, stem cell growth factor project, primary screen (AID 1071).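 Further: score merges 667 nm spot intensity and signal to noise from triplicate slides.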 The following applies: higher = more signal.
In test [5] the target is Neurogenic locus notch homolog protein 2 (Homo sapiens) (UniProt Q04721). The experiment in a line: small molecules binding Notch2 protein – biochemical, small-molecule microarray, 635 nm fluorescence, stem cell growth factors, primary screen (AID 1073). The following applies: higher = more signal.
Test [6] deals with Pro-neuregulin-1, membrane-bound isoform (Homo sapiens) (UniProt Q02297). The experiment in a line: small molecules binding neuregulin-1 protein – biochemical, small-molecule microarray, fluorescence 635/667, psychiatric disease protein project, primary screen (AID 1075).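 Further: score combines 667 nm spot fluorescence with signal to noise.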 The following applies: NRG1 binding, 635 nm fluorescence, higher = more signal.
The test system of test [7] is Neuregulin-1 EGF-like domain. The experiment in a line: small molecules binding NRG1 EGF domain – biochemical, small-molecule microarray, 635 nm fluorescence, primary screen (AID 1081).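 Further: binding of the protein to compounds printed on small-molecule microarray slides.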 The following applies: higher = more signal.
Test [8] is described as follows: FRG1 expression reporter modulators in myotubes – cell-based, C2C12 myotubes, firefly/Renilla luciferase, luminescence, FRG1 inhibition for FSHD, primary screen (AID 1084). The following applies: FRG1 promoter luciferase, higher = more signal, called active from +8 up or from −8 down.
A short description of test [9]: small molecules captured by biotinylated probe aFST – biochemical, small-molecule microarray, fluorescence 635/667, stem cell growth factor project, primary screen (AID 1086).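 Further: score merges 667 nm fluorescence with signal-to-noise of each printed compound spot.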 The following applies: higher = more signal.
Test [10] can be described thus: binders of probe aHhip on microarray, primary screen, stem cell growth factor project, biochemical, small-molecule microarray, fluorescence 635/667 (AID 1087).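 Further: score merges spot fluorescence at 667nm with spot signal to noise ratio.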 The following applies: higher = more signal.
Test [11] deals with PRMT1 (protein arginine N-methyltransferase 1). The experiment in a line: small molecules binding arginine methyltransferase PRMT1 – biochemical, small-molecule microarray, 635 nm fluorescence, primary screen (AID 1088).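 Further: binding of Prmt1 protein to compounds spotted on small-molecule microarray slides.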 The following applies: higher = more signal.
Test [12] can be described thus: growth effects on S. cerevisiae YJM789 – YJM789 clinical isolate, OD600, 24 h, basal, primary screen (AID 1089).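 Further: growth of clinical yeast isolate S. cerevisiae YJM 789 seeded 1000 cells per well; test concentration not given here.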 The following applies: higher = more signal, called active from +8 up or from −8 down.
Test [13] is described as follows: S. pombe growth modifiers, basal conditions – strain 972, OD600, 24 h, no modulator, primary screen (AID 1090).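 Further: basal condition with compound alone and no growth modifier present; test concentration not given here.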 The following applies: S. pombe 972 growth, higher = more signal, called active from +8 up or from −8 down.
Test [14] in a line: budding yeast growth modifiers under rapamycin – strain BY4716, OD600, 96 h, primary screen (AID 1091). Further: test concentration not given here. The following applies: S. cerevisiae BY4716 + rapamycin, higher = more signal, called active from +8 up or from −8 down.
The target in test [15] is Torsin-1A-interacting protein 2 (Homo sapiens) (UniProt Q8NFQ8). The experiment in a line: small molecules binding lysate-expressed LULL1 – cell lysate, human LULL1 lysate, 635/667 nm fluorescence, primary screen (AID 1092).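 Further: probe is lysate of COS7 cells overexpressing human LULL1; score merges per-feature 667 nm fluorescence with signal-to-noise.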 The following applies: small-molecule microarray, hLULL1 lysate binding, 635 nm fluorescence; higher = more signal.
Test [16] is described as follows: optical density change of DRC41 E. coli – strain DRC41, OD650, 24 h, E. coli filamentation project, primary screen (AID 1093).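 Further: MC1000 strain lacking acrAB efflux and sulA so SOS filamentation is blocked; test concentration not given here.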 The following applies: E. coli DRC41 growth, higher = more signal, called active from +8 up or from −8 down.
Test [17] is described as follows: probe aLefty2 binding to arrayed compounds – biochemical, biotinylated probe, 635/667 nm fluorescence, primary screen (AID 1094).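 Further: score merges spot fluorescence near 667 nm with spot signal-to-noise ratio.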 The following applies: small-molecule microarray, higher = more signal.
Test [18] has as its system Noggin (protein binding on small-molecule microarray). The test is described as follows: small molecules binding Noggin protein – biochemical, 635/667 nm fluorescence, primary screen (AID 1095).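 Further: score merges 667 nm feature fluorescence with signal to noise over triplicate slides.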 The following applies: 635 nm fluorescence, higher = more signal.
Test [19] has as its target Neurogenic locus notch homolog protein 3 (Homo sapiens) (UniProt Q9UM47). The experiment in a line: small molecules binding NOTCH3 protein – biochemical, 635/667 nm fluorescence, primary screen (AID 1096). The following applies: small-molecule microarray, 635 nm fluorescence, higher = more signal.
A short description of test [20]: probe aEGFR binding to arrayed compounds – biochemical, biotinylated probe, 635/667 nm fluorescence, primary screen (AID 1097).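 Further: probe is a biotinylated anti-EGFR antibody binding compounds printed on slides; score combines fluorescence near 667 nm and signal to noise of each spot.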 The following applies: small-molecule microarray, higher = more signal.

Results on four molecules are retold here after PubChem BioAssay.

Several values for one entry are separate records, joined by “and”; a condition that tells them apart may be missing. Equal entries are not always repeated. Activity calls are given as the source filed them.

Sequence of Neurogenic locus notch homolog protein 2 (Homo sapiens) (Q04721 whole entry, looked up, canonical isoform): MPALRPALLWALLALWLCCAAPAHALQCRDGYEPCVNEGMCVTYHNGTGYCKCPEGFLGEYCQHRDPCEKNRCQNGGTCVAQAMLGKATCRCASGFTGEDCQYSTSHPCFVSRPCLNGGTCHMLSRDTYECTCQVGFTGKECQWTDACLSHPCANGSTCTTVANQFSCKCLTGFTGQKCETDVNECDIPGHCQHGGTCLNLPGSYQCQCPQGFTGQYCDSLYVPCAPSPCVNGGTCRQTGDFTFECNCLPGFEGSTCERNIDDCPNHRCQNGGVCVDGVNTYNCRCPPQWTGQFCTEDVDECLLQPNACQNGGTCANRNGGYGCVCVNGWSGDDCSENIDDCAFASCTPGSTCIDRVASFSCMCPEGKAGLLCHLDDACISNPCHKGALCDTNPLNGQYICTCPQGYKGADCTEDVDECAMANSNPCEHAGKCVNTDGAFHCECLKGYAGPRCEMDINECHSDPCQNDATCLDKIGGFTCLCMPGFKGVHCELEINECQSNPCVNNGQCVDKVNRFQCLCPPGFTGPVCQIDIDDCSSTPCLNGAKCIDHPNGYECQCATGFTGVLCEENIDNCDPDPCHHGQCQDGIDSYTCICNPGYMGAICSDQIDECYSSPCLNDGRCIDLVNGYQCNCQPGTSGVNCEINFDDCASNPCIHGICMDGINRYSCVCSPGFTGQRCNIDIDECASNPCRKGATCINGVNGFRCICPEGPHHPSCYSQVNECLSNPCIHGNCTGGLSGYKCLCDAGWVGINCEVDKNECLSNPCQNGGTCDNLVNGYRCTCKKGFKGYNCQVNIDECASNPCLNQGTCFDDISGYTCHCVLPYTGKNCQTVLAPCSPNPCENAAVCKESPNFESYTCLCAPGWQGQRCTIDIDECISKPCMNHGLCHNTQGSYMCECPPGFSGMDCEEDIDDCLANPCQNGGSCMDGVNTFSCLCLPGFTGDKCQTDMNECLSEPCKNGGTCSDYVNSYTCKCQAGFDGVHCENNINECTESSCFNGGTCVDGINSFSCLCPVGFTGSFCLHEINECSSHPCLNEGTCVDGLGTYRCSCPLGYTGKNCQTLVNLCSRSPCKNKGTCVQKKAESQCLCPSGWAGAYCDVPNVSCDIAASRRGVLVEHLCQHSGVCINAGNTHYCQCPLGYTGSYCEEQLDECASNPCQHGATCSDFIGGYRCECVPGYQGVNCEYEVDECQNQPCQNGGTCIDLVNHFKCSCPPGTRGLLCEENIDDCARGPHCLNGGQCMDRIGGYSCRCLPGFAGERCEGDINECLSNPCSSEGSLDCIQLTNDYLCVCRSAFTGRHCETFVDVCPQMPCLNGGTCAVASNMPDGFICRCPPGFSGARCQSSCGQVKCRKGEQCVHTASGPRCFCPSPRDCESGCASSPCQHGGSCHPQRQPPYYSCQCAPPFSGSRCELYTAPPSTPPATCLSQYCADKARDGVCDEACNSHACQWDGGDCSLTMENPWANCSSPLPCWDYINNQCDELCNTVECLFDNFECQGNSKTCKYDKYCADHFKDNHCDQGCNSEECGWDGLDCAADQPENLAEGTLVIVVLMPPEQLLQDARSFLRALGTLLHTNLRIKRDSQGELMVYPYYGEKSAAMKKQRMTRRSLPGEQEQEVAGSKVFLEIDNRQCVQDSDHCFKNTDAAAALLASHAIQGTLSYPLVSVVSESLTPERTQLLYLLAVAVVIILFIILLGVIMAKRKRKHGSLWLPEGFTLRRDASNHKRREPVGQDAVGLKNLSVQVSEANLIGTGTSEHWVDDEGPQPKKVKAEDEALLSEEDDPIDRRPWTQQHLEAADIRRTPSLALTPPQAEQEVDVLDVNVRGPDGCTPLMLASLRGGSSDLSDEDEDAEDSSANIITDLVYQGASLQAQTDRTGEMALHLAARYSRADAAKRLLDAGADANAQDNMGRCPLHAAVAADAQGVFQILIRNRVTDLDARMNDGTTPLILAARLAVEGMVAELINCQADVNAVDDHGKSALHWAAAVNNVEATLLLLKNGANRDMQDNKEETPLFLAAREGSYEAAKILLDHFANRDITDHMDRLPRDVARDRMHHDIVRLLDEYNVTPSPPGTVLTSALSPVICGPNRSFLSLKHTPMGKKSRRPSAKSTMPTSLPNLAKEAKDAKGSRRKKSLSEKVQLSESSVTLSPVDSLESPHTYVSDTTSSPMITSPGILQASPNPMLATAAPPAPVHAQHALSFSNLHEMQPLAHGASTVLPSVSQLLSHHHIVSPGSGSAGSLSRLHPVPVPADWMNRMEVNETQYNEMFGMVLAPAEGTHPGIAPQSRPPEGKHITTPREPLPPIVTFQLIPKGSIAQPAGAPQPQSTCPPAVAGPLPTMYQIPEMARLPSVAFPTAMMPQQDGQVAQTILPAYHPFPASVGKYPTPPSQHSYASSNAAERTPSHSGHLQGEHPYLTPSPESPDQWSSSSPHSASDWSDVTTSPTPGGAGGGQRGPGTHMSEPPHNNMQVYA
Sequence of Torsin-1A-interacting protein 2 (Homo sapiens) (Q8NFQ8 whole entry, looked up): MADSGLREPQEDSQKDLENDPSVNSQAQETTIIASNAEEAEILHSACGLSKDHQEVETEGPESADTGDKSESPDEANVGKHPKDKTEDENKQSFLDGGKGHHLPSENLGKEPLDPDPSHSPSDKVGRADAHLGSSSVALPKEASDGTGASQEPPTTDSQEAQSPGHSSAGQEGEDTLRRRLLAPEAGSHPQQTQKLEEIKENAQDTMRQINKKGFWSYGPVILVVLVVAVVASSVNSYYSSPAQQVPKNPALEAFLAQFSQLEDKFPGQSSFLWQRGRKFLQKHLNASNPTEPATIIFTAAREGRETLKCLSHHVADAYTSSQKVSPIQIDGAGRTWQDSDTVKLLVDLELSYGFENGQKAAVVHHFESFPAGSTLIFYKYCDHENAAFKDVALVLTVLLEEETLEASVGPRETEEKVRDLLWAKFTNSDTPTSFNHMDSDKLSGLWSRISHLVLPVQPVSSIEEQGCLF
Sequence of Pro-neuregulin-1, membrane-bound isoform (Homo sapiens) (Q02297 whole entry, looked up, the tested form may be a part, canonical isoform): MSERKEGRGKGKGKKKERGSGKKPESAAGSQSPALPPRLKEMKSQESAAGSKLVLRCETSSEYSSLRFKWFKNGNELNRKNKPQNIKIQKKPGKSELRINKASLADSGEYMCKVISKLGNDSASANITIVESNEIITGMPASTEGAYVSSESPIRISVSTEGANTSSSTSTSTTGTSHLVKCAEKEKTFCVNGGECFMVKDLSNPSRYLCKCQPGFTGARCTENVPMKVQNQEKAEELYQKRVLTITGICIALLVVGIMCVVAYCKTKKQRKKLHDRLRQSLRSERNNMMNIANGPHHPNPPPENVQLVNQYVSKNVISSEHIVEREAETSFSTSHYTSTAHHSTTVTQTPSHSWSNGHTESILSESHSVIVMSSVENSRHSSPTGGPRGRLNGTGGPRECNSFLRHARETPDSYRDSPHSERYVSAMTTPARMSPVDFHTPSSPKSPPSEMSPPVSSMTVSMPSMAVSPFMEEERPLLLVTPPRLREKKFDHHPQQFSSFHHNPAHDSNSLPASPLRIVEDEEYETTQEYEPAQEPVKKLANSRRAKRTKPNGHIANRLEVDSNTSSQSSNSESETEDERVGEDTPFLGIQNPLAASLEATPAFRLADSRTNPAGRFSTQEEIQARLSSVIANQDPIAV

Regarding `C=C[C@H](OC)[C@@H](O)c1ccc(O)c(F)c1`, the composite z-score in [1] was 1.25 and 1.29; in [2], -0.903 and -2.05; in [3], -0.116 and -0.247; in test [4], -0.458 and -0.0501; in test [5], -2.17 and -1.38; in [6] it was -0.527 and -1.01. The composite z-score in test [7] was -0.0988 and 0.736; in test [9], -1.08 and -1.54; in test [10] it was -0.213 and -0.314; in [11], -1.12 and -0.749; in [15] it was -0.93 and -0.808; in [17], -0.0992 and -0.215. The composite z-score was -2.38 and -1.6 in [18]; -1.42 and -1.23 in test [19]; -0.435 and -0.387 in [20]. Also, the z-score in test [8] was 0.537 (inactive) and -0.0808 (inactive); in [12], -0.603 (inactive) and 0.106 (inactive); in [13], -0.0898 (inactive) and -0.311 (inactive); in [14] it was -1.17 (inactive) and -0.327 (inactive); in test [16], -0.853 (inactive) and 0.238 (inactive).

As to `C[N+](C)(C)CCCCNC(=O)[C@H]1C[C@H]2C(=O)N[C@@H](CCCC[N+](C)(C)C)C(=O)N2[C@H]1c1cccc(OCCO)c1`, the composite z-score in [1] was -0.0665 and -0.363; in test [2], -0.422 and 1.12; in [3], -0.0744 and -0.149; in [4], 1.24 and 0.967; in test [5] it was -0.0613 and 0.622; in test [6], 1.24 and 0.211. Also, the composite z-score in [7] was 0.973 and 1.38; in test [9] it was 0.613 and 0.743; in test [10], 0.142 and -0.41; in [11], 1.04 and 1.57; in test [15], 2.58 and 1.78; in test [17], -0.121 and -0.0153. Also, the composite z-score in test [18] was 1.89 and 1.75; in test [19] it was 0.914 and 1.1; in test [20] it was 0.0614 and 0.22. Further, the z-score is -0.194 (inactive) and -0.269 (inactive) in [8]; -0.604 (inactive) and -0.504 (inactive) in test [12]; -0.0107 (inactive) and -0.805 (inactive) in test [13]; -1.88 (inactive) and -1.81 (inactive) in test [14]; -0.351 (inactive) and -0.201 (inactive) in test [16].

Regarding `C[C@@H](ON=C1[C@H]2CCn3c(=O)n(-c4ccccc4)c(=O)n3[C@H]2[C@H](O)[C@@H]2O[C@H]12)c1cn([C@H](CO)Cc2ccccc2)nn1`, the composite z-score in test [1] is -0.289; in test [2], 0.316; in [3], -0.113; in test [4], 0.449; in test [5], 0.308; in [6], 0.11. For the same molecule, the composite z-score in test [7] is 0.536; in test [9] it was 0.0701; in [10], -0.64; in test [11], 0.587; in test [15], 0.61; in test [17] it was -0.282. Also, the composite z-score in [18] is 0.557; in test [19] it was 0.668; in test [20], -0.194. Also, the z-score is 0.887 (inactive) in test [8]; -0.217 (inactive) in test [12]; -0.165 (inactive) in test [13]; 0.0121 (inactive) in test [14]; 0.381 (inactive) in [16].

Consider `C=CCN(CCCCC)C(=O)C1N(c2ccc(CCO)cc2)C(=O)C2C(C(=O)O)C3C=CC21O3` (stereo not given), for which the composite z-score in [1] is -0.152 and 0.561; in test [2] it was -0.875 and -0.415; in test [3], -0.154 and -0.179; in [4], -0.808 and -0.367; in [5], -2.12 and -2.03; in [6], -0.638 and -0.72. The composite z-score is -0.465 and -0.307 in [7]; -0.623 and -0.681 in [9]; -0.4 and -0.175 in [10]; -0.303 and -0.476 in test [11]; -0.379 and 0.173 in test [15]; -0.0374 and 0.699 in test [17]. The composite z-score in test [18] was -1.73 and -1.08; in [19], -0.636 and -0.651; in test [20], -0.233 and -0.145. The z-score in test [8] is 1.51 (inactive) and 1.3 (inactive); in test [12] it was 0.0099 (inactive) and -0.194 (inactive); in [13], -0.804 (inactive) and 0.336 (inactive); in [14], -0.231 (inactive) and -0.137 (inactive); in test [16] it was 0.287 (inactive) and 1.11 (inactive).
